Records with an inconclusive call do not appear. Unless noted, the call rests on the fitted dose curve; in most records, active means well fitted curve in either direction with a large enough effect (not every such curve was filed as active); inconclusive means small, poorly fitted or top-dose-only effect, or another doubt; inactive means flat fitted curve, though single readings scatter.
Experiments:
[1] = AP1 Signaling Pathway (AID 357); settings: ME-180 AP-1-bla reporter, EGF-induced, beta-lactamase ratio, 5 h; at 17.2 µM (top of the series) unless noted;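 further: ME-180 reporter cells stimulated with EGF at its EC50 level; on the % scale 0 is the no-effect control and ±100 the full control effect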
In short: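 AP-1-bla ME-180 cells, Opti-MEM + 0.5% dialyzed FBS, plated overnight 37 °C. Cpd titration + EC50 EGF, 5 h 37 °C. CCF4 2.5 h RT; ex 405, em 460/530 ratio → %activity, AC50.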

[2] = NFAT Signaling Pathway (AID 444); settings: Jurkat NFAT-bla M1, carbachol, beta-lactamase ratio, 5 h; at 17.2 µM (top of the series) unless noted;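 further: carbachol stimulus at about its EC50 of 1 µM final; on the % scale 0 is the no-effect control and ±100 the full control effect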
In short: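 Jurkat cells with NFAT-driven β-lactamase reporter and co-expressed M1 receptor, stimulated with carbachol (final 1 uM, ~EC50), compound titration, 5 h at 37 °C. CCF4 loaded 1 h at RT; 460/530 nm ratio gave %activity and AC50.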

[3] = Stat Signaling Pathway (AID 446); settings: ME-180 (cervical carcinoma) SIE beta-lactamase reporter, IL-6 stimulated, 5 h; at 17.2 µM (top of the series) unless noted;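 further: ME-180 cervical cancer cells given 40 pM IL-6 alongside compound; SIE-controlled beta-lactamase reporter measured as 460/530 nm FRET emission ratio; on the % scale 0 is the no-effect control and ±100 the full control effect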
In short: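 IL-6/STAT signaling read in ME-180 cells via an SIE beta-lactamase reporter. Stimulus was 40 pM IL-6 (its AC50) for 5 hrs, so both activation and inhibition register.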

[4] = molecular target: Glucocorticoid receptor (Homo sapiens) (UniProt P04150); assay: GR-GFP Redistribution (AID 450;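 active means compounds whose dose series gives a full or clear partial fitted curve of increased nuclear translocation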; further: potency means the concentration at half of the fitted maximal effect)
Glucocorticoid receptor (Homo sapiens), sequence (P04150 whole entry, looked up): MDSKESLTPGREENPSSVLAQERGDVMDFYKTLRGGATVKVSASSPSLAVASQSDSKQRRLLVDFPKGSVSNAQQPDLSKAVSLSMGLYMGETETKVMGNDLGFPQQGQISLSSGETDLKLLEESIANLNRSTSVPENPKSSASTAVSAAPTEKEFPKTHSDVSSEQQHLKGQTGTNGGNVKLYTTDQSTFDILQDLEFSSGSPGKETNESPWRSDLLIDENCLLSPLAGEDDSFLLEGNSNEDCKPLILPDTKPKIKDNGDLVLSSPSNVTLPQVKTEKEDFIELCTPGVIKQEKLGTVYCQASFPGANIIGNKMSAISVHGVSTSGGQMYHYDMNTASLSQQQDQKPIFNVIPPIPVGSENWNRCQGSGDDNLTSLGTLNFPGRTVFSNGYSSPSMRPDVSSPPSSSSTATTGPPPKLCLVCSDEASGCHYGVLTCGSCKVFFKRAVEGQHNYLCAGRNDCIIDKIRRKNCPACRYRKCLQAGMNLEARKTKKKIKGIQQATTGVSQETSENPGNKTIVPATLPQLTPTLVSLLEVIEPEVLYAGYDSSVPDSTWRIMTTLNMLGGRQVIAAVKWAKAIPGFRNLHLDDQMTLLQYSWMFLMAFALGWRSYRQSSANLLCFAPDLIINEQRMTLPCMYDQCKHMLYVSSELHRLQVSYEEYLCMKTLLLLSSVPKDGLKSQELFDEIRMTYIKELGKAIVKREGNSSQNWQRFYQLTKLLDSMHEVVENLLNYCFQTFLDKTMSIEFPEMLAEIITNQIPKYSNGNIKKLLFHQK

Cc1cccc(NC(=O)c2cc(N3CCOCC3)nc3ccccc23)c1
inactive: activity change, negative = inhibition [1] -7.76% | activity change, negative = inhibition [2] 28.7% | activity, negative = inhibition [3] -0.239% | Potency [4] > 20.6 µM

Cc1cc(NC(=O)CSc2nc(-c3cccnc3)ccc2C#N)no1
inactive: activity change, negative = inhibition [1] -14.4% | activity change, negative = inhibition [2] 6.09% | activity, negative = inhibition [3] -9.33% | Potency [4] > 20.6 µM

COc1ccc(-c2cc(-c3ccccc3)n3ncnc3n2)cc1
inactive: activity change, negative = inhibition [1] -5.02% | activity change, negative = inhibition [2] -9.06% | activity, negative = inhibition [3] 1.12% | Potency [4] > 20.6 µM

Cc1cc(C)n(CC(=O)n2nc(C)cc2C)n1
inactive: activity change, negative = inhibition [1] 11.3% | activity change, negative = inhibition [2] -8.81% | activity, negative = inhibition [3] 8.01% | Potency [4] > 20.6 µM

Cc1nnc(SCc2nc3ccccc3[nH]2)s1
inactive: activity change, negative = inhibition [1] 1.21% | activity change, negative = inhibition [2] 8.95% | activity, negative = inhibition [3] 4.08% | Potency [4] > 20.6 µM

Cc1ccc(C(=O)NCCCNCCCNC(=O)c2ccc(C)nc2)cn1
inactive: activity change, negative = inhibition [1] 8.18% | activity change, negative = inhibition [2] -5.81% | activity, negative = inhibition [3] 5.34% | Potency [4] > 20.6 µM

Cc1ccccc1OCC(O)Cn1c(N2CCN(c3ccccc3)CC2)nc2c1c(=O)[nH]c(=O)n2C (centres undefined)
inactive: activity change, negative = inhibition [1] 14.4% | activity change, negative = inhibition [2] -4.3% | activity, negative = inhibition [3] -10.5% | Potency [4] > 20.6 µM

CCCCn1c2nc3ccccc3nc2c2c(=O)n(CC(C)C)cnc21
inactive: activity change, negative = inhibition [1] -1.88% | activity change, negative = inhibition [2] -20.4% | activity, negative = inhibition [3] -6.11% | Potency [4] > 20.6 µM

Cc1c(C(=O)O)sc(=S)n1-c1ccccc1
inactive: activity change, negative = inhibition [1] 11% | activity change, negative = inhibition [2] 2.74% | activity, negative = inhibition [3] 4.36% | Potency [4] > 20.6 µM

CC(=O)Oc1ccccc1C1OC(=O)c2ccccc2N1C(C)=O (centres undefined)
inactive: activity change, negative = inhibition [1] 14.3% | activity change, negative = inhibition [2] 12.4% | activity, negative = inhibition [3] 5.01% | Potency [4] > 20.6 µM

O=C(O)CC(SCc1ccc(C(=O)O)o1)C(=O)O (centres undefined)
inactive: activity change, negative = inhibition [1] 7.18% | activity change, negative = inhibition [2] -1.8% | activity, negative = inhibition [3] 0.837% | Potency [4] > 20.6 µM

c1ccc(-c2nnc3n2N=C(c2ccc4c(c2)OCO4)CS3)nc1
inactive: activity change, negative = inhibition [1] 2.99% | activity change, negative = inhibition [2] 19.9% | activity, negative = inhibition [3] -6.24% | Potency [4] > 20.6 µM

CSc1nc(O)c(Cc2ccccc2)c(=O)[nH]1
inactive: activity change, negative = inhibition [1] -12.8% | activity change, negative = inhibition [2] 14.1% | activity, negative = inhibition [3] 0.301% | Potency [4] > 20.6 µM

CC(C)c1nc2n[nH]c(N)c2c2c1CCC2
inactive: activity change, negative = inhibition [1] 3.28% | activity change, negative = inhibition [2] 9.31% | activity, negative = inhibition [3] -1.39% | Potency [4] > 20.6 µM

CCOC(=O)c1sc(-n2[nH]c(C)cc2=O)nc1C
inactive: activity change, negative = inhibition [1] -2.34% | activity change, negative = inhibition [2] 8.32% | activity, negative = inhibition [3] 1.64% | Potency [4] > 20.6 µM

Clc1cccc(-c2nn3c(COc4ccccc4)nnc3s2)c1
inactive: activity change, negative = inhibition [1] 6.46% | activity change, negative = inhibition [2] -0.831% | activity, negative = inhibition [3] 17.5% | Potency [4] > 20.6 µM

CCNC(=O)COn1c(SCC(=O)NCC)nc2ccccc2c1=O
inactive: activity change, negative = inhibition [1] -9.03% | activity change, negative = inhibition [2] 9.09% | activity, negative = inhibition [3] 8.5% | Potency [4] > 20.6 µM

Cn1c(Cn2cnc(Cl)c2Cl)nc2ccccc21
inactive: activity change, negative = inhibition [1] 2.26% | activity change, negative = inhibition [2] -0.211% | activity, negative = inhibition [3] 7.94% | Potency [4] > 20.6 µM

O=C(O)CCc1nn2cc(-c3ccccc3)nc2[nH]c1=O
inactive: activity change, negative = inhibition [1] 6.39% | activity change, negative = inhibition [2] -22.2% | activity, negative = inhibition [3] 10.5% | Potency [4] > 20.6 µM

CCCn1nnc(NC(=O)c2cc(Br)cc(Br)c2OC)n1
inactive: activity change, negative = inhibition [1] -4.03% | activity change, negative = inhibition [2] -11.1% | activity, negative = inhibition [3] -4.41% | Potency [4] > 20.6 µM

OCCOCCNc1ncnc2c1cnn2-c1ccccc1
inactive: activity change, negative = inhibition [1] 7% | activity change, negative = inhibition [2] 1.59% | activity, negative = inhibition [3] -1.47% | Potency [4] > 20.6 µM

O=C(c1ccccc1)n1c(=S)nc2ccccn21
inactive: activity change, negative = inhibition [1] 4.19% | activity change, negative = inhibition [2] -14% | activity, negative = inhibition [3] -3.1% | Potency [4] > 20.6 µM

Cc1nc(NS(=O)(=O)c2ccccc2)sc1NC(=O)OC(C)C
inactive: activity change, negative = inhibition [1] 3.92% | activity change, negative = inhibition [2] -1.13% | activity, negative = inhibition [3] 3.96% | Potency [4] > 20.6 µM

Cc1[nH]c2ccc3c(ncn3CCC#N)c2c1C
inactive: activity change, negative = inhibition [1] 0.919% | activity change, negative = inhibition [2] 9.51% | activity, negative = inhibition [3] -5.09% | Potency [4] > 20.6 µM

CCOc1nc(SCCOc2ccccc2)nc(N(C)C)n1
inactive: activity change, negative = inhibition [1] -22.1% | activity change, negative = inhibition [2] 28% | activity, negative = inhibition [3] 8.95% | Potency [4] > 20.6 µM

COc1ccc2c(c1OC)C(=O)N1c3ccccc3SC21 (centres undefined)
inactive: activity change, negative = inhibition [1] 2.44% | activity change, negative = inhibition [2] 6% | activity, negative = inhibition [3] -2.16% | Potency [4] > 20.6 µM

Source: PubChem BioAssay (NCATS)
